Records with an inconclusive call do not appear. A number with no mark means an inactive call. Calls follow the shape of the dose curve; as a rule, active = well fitted activation curve with a large enough effect; inconclusive = small, poorly fitted or top-dose-only effect, or another doubt; inactive = no such curve, though single readings can be large or run the other way.
molecular target: Rap guanine nucleotide exchange factor 3 (Homo sapiens) (UniProt O95398); assay: Counterscreen qHTS for agonist of cAMP-regulated guanine nucleotide exchange factor 3 (EPAC1) (AID 1645889); settings: EPAC1 Rap1B-BODIPY-GDP exchange, fluorescence; series mostly up to 154 µM; activation: at the top concentration; also: % of control where 0% means no effect; nearly all actives have a fitted effect of over 40% in size
Outline: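 Measured: fluorescence of BODIPY-GDP bound to Rap1B, which falls as exchange proceeds. Conditions include 50 uM competing GDP, 5 and 30 min reads, and a later cAMP challenge for antagonist detection.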

| Compound | activation |
| --- | --- |
| C=CCn1c(=NC(=O)c2sc3ccccc3c2Cl)sc2cc(S(N)(=O)=O)ccc21 | -3.52% |
| CC(C)N1CCc2c(sc(NC(=O)c3ccc(S(=O)(=O)N4CCc5ccccc54)cc3)c2C(N)=O)C1 | 24.7% |
| O=C(NCCc1c[nH]c2ccccc12)C(=O)Nc1cc2c3c(c1)CC(=O)N3CCC2 | 17.8% |
| O=[N+]([O-])c1ccc(NS(=O)(=O)c2ccc(Cl)c(Cl)c2)cc1 | -1.42% |
| COc1ccc(OC)c(N2C(=O)[C@@H]3C(c4ccccc4Cl)=NO[C@@H]3C2=O)c1 | 5.31% |
| Clc1ccc(Cn2c(/C=C/c3ccco3)nc3ccccc32)cc1 | 9.51% |
| COc1ccc(OC)c(CCNC(=O)c2ccc(CS(=O)(=O)c3ccc(Br)cc3)o2)c1 | 7.11% |
| Cc1ccc(N(Cc2cccs2)C(=O)c2ccco2)cc1 | 16.6% |
| CCc1ccc(NS(=O)(=O)c2cc3c4c(c2)CCN4C(=O)CC3)cc1 | -0.58% |
| NS(=O)(=O)c1ccc(NC(=O)c2cccc(N3C(=O)c4ccccc4C3=O)c2)cc1 | 23.3% [at 30.8 µM] |
| O=C1C=C(NCc2ccccc2)c2ccccc2C1=O | 8.23% |
| CC(Oc1ccc(Cl)cc1)C(=O)Nc1sccc1C(N)=O (stereo not given) | 24.1% [at 30.8 µM] |
| O=S(=O)(NCCC1=CCCCC1)c1ccc(OC(F)(F)F)cc1 | 3.2% [at 30.8 µM] |
| COc1ccc(-c2nc3ccccc3n2CCC(C)C)cc1OC | 16.4% |
| O=C(O)c1ccccc1NS(=O)(=O)c1ccc(NN=Cc2ccccc2F)c([N+](=O)[O-])c1 | 23.2% [at 30.8 µM] |

From PubChem BioAssay (NCATS)
